PGC1a acetyl inh – PGC1a acetylation modulation, inhibitor mode. 350,000 tested, 0.17% active. inhibition, % at 15.6 µM. U2OS PGC1a acetylation, AlphaScreen anti-acetyl-lysine; with virally co-expressed GCN5 acetyltransferase;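 active = every replicate shows inhibition of at least 40%; inconclusive = mean inhibition at least 40% but some replicate below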;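 note: 0% = neutral control wells and 100% = positive control wells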
PAX8 reporter – PAX8 transcriptional activity inhibition | RMG-I TPO-luciferase reporter, SteadyGlo, 24 h | inhibition, % at 12.6 µM | 360,000 tested, 1.2% active | AID 652154;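 active = mean replicate inhibition at least 60% with every replicate also reaching 60%; inconclusive = only one of the two criteria is met; inactive = mean below 60% and not all replicates reaching 60%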;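 note: luciferase light reporting Pax8 driven TPO promoter activity; plate controls were median of neutral control wells for no effect and mitoxantrone controls for full effect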
EWS-Fli block – inhibitors of EWS/Fli oncoprotein transcriptional activity. 350,000 tested, 0.67% active. inhibition, % at 12.6 µM. A673 NR0B1-luciferase reporter, viability-normalised;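 active = mean inhibition of at least 50% after viability correction, with every replicate also passing that limit; inconclusive = mean reaches 50% but only one of two replicates passes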;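 note: firefly luciferase signal divided by Alamar Blue viability fluorescence both relative to DMSO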
LGR2 antag – Drosophila LGR2 receptor signaling inhibition | HEK293 LGR2, CRE-luciferase, bursicon-stimulated, 4 h | 380,000 tested, 0.35% active | AID 720647 | inhibition, % at 9.99 µM;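 active = drop in luminescence signal, shown as inhibition above about 50% in the replicate tests, limit read from the data, passing the limit was not always enough; inconclusive = probably only some replicates passing the limit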;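 note: agonist challenge used bursicon conditioned medium at about half maximal strength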
MITF TRPM1 inh – inhibitors of MITF-driven TRPM1 promoter in melanoma cells. SK-MEL-5 TRPM1 promoter luciferase, 24 h. inhibition, % at 12.5 µM. 330,000 tested, 0.83% active. AID 488899;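 active = mean inhibition across replicates of 60% or more, whatever share of single replicates reaches that level; inconclusive = some that reach 60%, reason not given; inactive = mean inhibition across replicates below 60%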
EBV LMP1 NFkB – inhibitors of Epstein-Barr LMP1-induced NF-kappaB reporter; LMP1-induced NF-kappaB luciferase reporter cells, luminescence; 350,000 tested, 0.69% active; inhibition, % at 12.5 µM; AID 504558; in the data active = inhibition above about 41%; inconclusive = no clear call, values can overlap the other calls;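 note: 0% = neutral control wells and 100% = reference inhibitor control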
* = called active by the depositor; ? = inconclusive; nt = not tested or not shown; ! = not confirmed by another sample. Hits are enriched below; roughly 2.2% of the tested compounds scored in any of these assays.

SMILES | PGC1a acetyl inh | PAX8 reporter | EWS-Fli block | LGR2 antag | MITF TRPM1 inh | EBV LMP1 NFkB
C[C@@H]1CCCCO[C@H](CN(C)C(=O)C2CCCCC2)[C@@H](C)CN([C@@H](C)CO)C(=O)c2cc(NC(=O)Nc3ccc(F)cc3)ccc2O1 | 0 | 104* | 14 | 0 | nt | nt
CC(=O)Nc1nc(C)c(-c2csc(Nc3ccc(O)cc3)n2)s1 | nt | nt | nt | nt | 46 | 45*
COc1cccc(/C=N/NC(=O)C(=O)Nc2ccccc2OC(F)(F)C(F)F)c1 | nt | 16 | nt | -7 | -3 | -5
O=C(c1ccc([N+](=O)[O-])cc1)N1CCN(Cc2ccccc2)CC1 | 2 | 22 | nt | -19 | -4 | 59*
Oc1c(C(Nc2nccs2)c2ccc(C(F)(F)F)cc2)ccc2cccnc12 (configuration not stated) | 12 | 85* | ? | 21 | 80* | 73*
CN1C(=O)/C(=C/c2ccccc2OCc2ccc(F)cc2)N(C)C1=S | -7 | 13 | 7 | nt | 15 | 2
Cc1nc(SCC(=O)Nc2nccs2)c(C#N)c(C)c1C | -4 | 0 | 72* | -22 | 46 | ?
N#C/C(=C\C=C\c1ccccc1[N+](=O)[O-])C(=O)NC1CCCCC1 | -10 | nt | nt | nt | 72* | -77
C[C@H](CO)N1C[C@H](C)[C@H](CN(C)S(=O)(=O)c2cn(C)cn2)Oc2ccc(NC(=O)c3ccncc3)cc2CC1=O | -4 | nt | -5 | 11 | nt | nt
C[C@H]1CCCCO[C@H](CN(C)C(=O)Nc2ccc(F)cc2)[C@@H](C)CN([C@@H](C)CO)C(=O)c2cc(NS(=O)(=O)c3ccc(Cl)cc3)ccc2O1 | 15 | 17 | 17 | 19 | nt | nt
O=C(N[C@H]1C=C[C@@H](CC(=O)N2CCOCC2)O[C@H]1CO)c1ccc2c(c1)OCO2 | -4 | -2 | -6 | 11 | nt | nt
CCCCNS(=O)(=O)c1ccc(NC(=O)C(Sc2ccccc2)c2ccccc2)cc1 (configuration not stated) | -44 | 72* | nt | 13 | 1 | -1
CCC(=NCCc1c(C)[nH]c2ccc(OC(F)(F)F)cc12)C1=C(O)CC(c2ccccc2)CC1=O (configuration not stated) | nt | 11 | 51* | 13 | 7 | 13
CC(C)NC(=O)N(C)C[C@@H]1OCCCC[C@@H](C)Oc2ccc(NC(=O)Nc3ccc(C(F)(F)F)cc3)cc2C(=O)N([C@@H](C)CO)C[C@@H]1C | 3 | 3 | -5 | 15 | nt | nt
C[C@H]1CN([C@@H](C)CO)C(=O)Cc2cc(NC(=O)C3CCCCC3)ccc2O[C@H]1CN(C)S(=O)(=O)c1cn(C)cn1 | -5 | -14 | -6 | -7 | nt | nt
CN(C)CCCN1c2ccccc2Sc2ccc3ccccc3c21 | -4 | 0 | 4 | 14 | 0 | 4
COc1ccc(/C=C2\Sc3ccc(C(=O)NCCN4CCCCCC4)cc3N(C)C2=O)cc1 | -3 | -5 | 11 | -9 | 63* | -8
CC1(C)CC(NS(=O)(=O)c2ccc(F)cc2)CC(C)(C)N1 | nt | -4 | 9 | -12 | 2 | 43*
O=C(c1ccccc1)N1Cc2ccccc2C[C@]2(N=C(c3ccc(OCCCO)cc3)O[C@@H]2c2ccccc2)C1=O | nt | 68* | -4 | nt | nt | nt
COc1cc(C(=O)Nc2ccncc2)c([N+](=O)[O-])cc1OC | nt | -17 | 10 | 7 | 6 | -8
O=C1C=CC2C3C(=O)N(c4ccccc4)C(=O)C3C1N2Cc1ccccc1 (configuration not stated) | -20 | 8 | 60* | nt | 96* | 23
C[C@@H]1CCCCO[C@@H](CN(C)S(=O)(=O)c2cccs2)[C@@H](C)CN([C@H](C)CO)C(=O)c2cc(NS(=O)(=O)c3ccc(Cl)cc3)ccc2O1 | 5 | -1 | 2 | -8 | nt | nt
COc1ccc(OC)c(NC(=O)c2nc(S(=O)(=O)Cc3ccccc3)ncc2Cl)c1 | 1 | 53 | nt | 16 | 95* | -1
COC(=O)C1=COC(C)C2CN3CCc4c([nH]c5ccccc45)C3CC12 (configuration not stated) | 1 | nt | -5 | nt | 19 | 14
Cc1noc(C)c1NC(=O)Nc1ccc2c(c1)C(=O)N([C@H](C)CO)C[C@H](C)[C@@H](CN(C)S(=O)(=O)c1ccccc1)OCCCC[C@@H](C)O2 | 7 | -9 | -2 | 3 | nt | nt
SMILES | PGC1a acetyl inh | PAX8 reporter | EWS-Fli block | LGR2 antag | MITF TRPM1 inh | EBV LMP1 NFkB
CC1CCCC(NCC(O)COC(c2ccc(F)cc2)c2ccc(F)cc2)C1C (configuration not stated) | -20 | ? | 41 | 9 | 86* | -16
CN(C)CCC1(C2=CCCC2)CC/C(=C/c2ccc(Cl)cc2)C1=O (configuration not stated) | nt | 36 | -2 | 69* | -10 | 9
Cc1ccc(S(=O)(=O)Nc2ccc3c(c2)C(=O)N([C@H](C)CO)C[C@H](C)[C@@H](CN(C)S(=O)(=O)c2ccc(Cl)cc2)OCCCC[C@H](C)O3)cc1 | -11 | 95* | 18 | 22 | nt | nt
C[C@@H]1CN([C@H](C)CO)S(=O)(=O)c2ccc(-c3ccccc3)cc2O[C@@H]1CN(C)Cc1ccccn1 | 6 | nt | 0 | 6 | nt | nt
COc1ccc2c3c([nH]c2c1)[C@@H](CO)N(CC1CCOCC1)CC31CN(C(=O)C2CC2)C1 | nt | nt | -8 | 3 | nt | nt
CN(Cc1ccco1)c1ncnc2ccc(-c3ccc4c(ccn4C)c3)cc12 | -7 | 16 | 67* | -2 | 28 | 19
CO[C@@H]1CN(C)C(=O)c2ccc(NS(=O)(=O)C3CCCCC3)cc2OC[C@@H](C)NC[C@@H]1C | 5 | -19 | 3 | -10 | nt | nt
S=C(Nc1ccc2nc(-c3ccccn3)c(-c3ccccn3)nc2c1)N1CCCCC1 | -1 | nt | nt | nt | 0 | -2
Cc1ccc(S(=O)(=O)Nc2ccc3c(c2)C(=O)N([C@H](C)CO)C[C@@H](C)[C@@H](CN(C)S(=O)(=O)c2ccc(Cl)cc2)O3)cc1 | 11 | -2 | -2 | -9 | nt | nt
COc1ccccc1-c1ccc2c(c1)O[C@H](CN(C)Cc1ccc3c(c1)OCO3)[C@H](C)CN([C@H](C)CO)S2(=O)=O | -21 | 67* | 2 | -4 | nt | nt
CC(=O)O[C@@H]1C[C@H]2C(C)(C)C(=O)C=C[C@]2(C)[C@H]2CC[C@@]3(C)[C@H](c4ccoc4)OC(=O)[C@H]4O[C@]43[C@@]21C | 15 | 75* | 13 | 47 | 12 | -20
CN(C)CC(=O)N[C@@H]1CC[C@@H](CC(=O)NCc2ccccc2F)O[C@@H]1CO | 2 | -15 | -34 | 0 | nt | nt
O=c1cc(C(Cl)(Cl)Cl)oc2c1ccc1ccccc12 | 0 | 98* | nt | nt | 69* | 29
CO[C@@H](CN(C)S(=O)(=O)c1ccc(C)cc1)[C@@H](C)CN(Cc1ccccc1Cl)[C@H](C)CO | -10 | nt | 15 | 1 | nt | nt
CC(C)C#Cc1ccc2c(c1)O[C@@H](CN(C)C)[C@@H](C)CN([C@H](C)CO)S2(=O)=O | -7 | -10 | 0 | 3 | nt | nt
COC(C(=O)C(O)C(C)O)C1Cc2cc3cc(OC4CC(OC5CC(O)C(O)C(C)O5)C(O)C(C)O4)c(C)c(O)c3c(O)c2C(=O)C1OC1CC(OC2CC(OC3CC(O)C(OC)C(C)O3)C(O)C(C)O2)C(O)C(C)O1 (configuration not stated) | 39 | 100* | 14 | 5 | 56 | 80*
C[C@@H]1CCCCO[C@@H](CN(C)Cc2ccc(C(F)(F)F)cc2)[C@H](C)CN([C@H](C)CO)C(=O)c2cc(NC(=O)Nc3ccccc3)ccc2O1 | -24 | 78* | 10 | 1 | nt | nt

Bioassay records (PubChem)
